From PubChem BioAssay AID1347416 (National Center for Advancing Translational Sciences (NCATS), 2020)
In all, about 4,100 compounds went through this assay and about 1,600 (39%) were called active. Roughly 25% stayed inconclusive and do not appear here. The list shows a part of the results. A number with no mark means an inactive call. The call rests on the fitted dose curve; in most records, active means well fitted inhibition curve with a large enough effect; inconclusive means small, poorly fitted or top-dose-only effect; inactive means no such curve, though single readings can be large or run the other way.

Experiment: qHTS Validation assay for Inhibitors of Plasmodium falciparum Dd2 growth in vitro; further: nearly all actives have a fitted effect of over 70% in size
Conditions: P. falciparum Dd2 in RBCs, SYBR Green growth, 72 h; series mostly up to 28.7 µM; activity change, negative = inhibition: at the top concentration
How it was run: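 P. falciparum Dd2-infected red blood cells (2.5% hematocrit, 0.3% parasitemia) grown 72 h at 37 °C under 5% O2 with compounds in a titration, 29 uM to 0.5 nM final. Growth read as SYBR Green-1 fluorescence after ~16 h lysis; artesunate 300 nM as positive control.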
On the % scale 0 is the no-effect control and ±100 the full control effect; potency means the concentration at half of the fitted maximal effect.

| Structure (SMILES) | Potency | activity change, negative = inhibition |
| --- | --- | --- |
| Fc1cccc(NC(=S)NNc2c3ccccc3nc3ccccc23)c1 | 15 µM (active) | – |
| OC(C[n+]1ccccc1)c1ccccc1 (stereo not given) | – | 21.8% |
| COc1ccc(C(=O)N2CCC3(CC2)OC(=O)N(Cc2ccc(O)cc2)C3(C)c2ccccc2)cn1 (stereo not given) | 6.68 µM (active) | – |
| COCCN1C(=O)CC[C@]2(C(=O)NCc3ccccc3Cl)CCCC[C@@H]12 | – | -5.07% |
| CCCNC(=O)c1ccc(N2CCC3(CC2)CC(c2cccc(Br)c2)=NO3)c(NC(=O)c2ccco2)c1 | 2.99 µM (active) | – |
| COCCn1c(C)cnc1CC1CCN(C(=O)Nc2ccccc2F)C1 (stereo not given) | – | 13.6% |
| Cc1ccc(S(=O)(=O)N(C)CC2CCOCC2)c(C)c1 | – | 48.2% |
| OC(c1cc(-c2ccc(C(F)(F)F)cc2)nc(C(F)(F)F)c1)C1CCCCN1 (stereo not given) | 0.15 µM (active) | – |
| CCn1c(CO)nnc1C1CC(NC(=O)c2cnc3sccn3c2=O)C1 (stereo not given) | – | -13.6% |
| Cc1nn(C)c(C)c1CCC(=O)N1CCC(Cc2noc(-c3ccc(F)cc3)n2)C1 (stereo not given) | – | 0.419% |
| O=C(Nc1ccc(S(=O)(=O)N2CCOCC2)cc1)c1cc(-c2cc(Cl)ccc2O)n[nH]1 | 2.66 µM (active) | – |
| Cc1cccc(CNC(=O)c2nnn3cc(C)[nH]c(=O)c23)c1 | – | 13.4% |
| COc1ccc2c(c1)CCc1c-2n[nH]c1C(=O)N1CCc2c(nc3cc(-c4ccccc4)[nH]n3c2=O)C1 | – | 18.7% |
| CCc1ccc(C2=CC(c3cccc(C)c3)n3c(nc4ccccc43)N2)cc1 (stereo not given) | 15 µM (active) | – |
| Clc1ccc2c(N/N=C/c3cccc(Br)c3)ccnc2c1 | 10.6 µM (active) | – |
| O=C(Nc1cccc(C(F)(F)F)c1)O[C@@H]1CO[C@H]2[C@@H]1OC[C@@H]2NS(=O)(=O)c1cccs1 | – | 12.6% |
| CCCn1c(C)cnc1CC1CCN(S(=O)(=O)c2ccc3c(c2)CCC3)C1 (stereo not given) | 9.44 µM (active) | – |
| Cc1ccccc1C(=O)N1CCC2(CC1)N(c1ccccc1)C(=O)CS2(=O)=O | – | 0.857% |
| COc1ccc(-c2cc(N3CCN(C(=O)c4c[nH]c5ccccc45)CC3)n[nH]2)cc1 | 15 µM (active) | – |
| Cc1ccc(CN2COc3ccc4c(-c5ccccc5)cc(=O)oc4c3C2)cc1 | 0.842 µM (active) | – |
| CC1CCCN(Cc2c(O)ccc3c4c(c(=O)oc23)CCCC4)C1 (stereo not given) | 6.68 µM (active) | – |
| O=C(Nc1cccc(C(F)(F)F)c1)C1CCN(S(=O)(=O)c2cccc3nsnc23)CC1 | – | 5.55% |
| Cc1ccc(-c2nnc(Nc3ccc(OCC(N)=O)cc3)c3ccccc23)cc1S(=O)(=O)NCC1CCCO1 (stereo not given) | 4.73 µM (active) | – |

| Structure (SMILES) | Potency | activity change, negative = inhibition |
| --- | --- | --- |
| O=c1cc(CSc2ccc(Cl)cc2)nc(-c2ccccn2)[nH]1 | 5.96 µM (active) | – |
| Cc1ncc(CN2CCC(C(=O)Nc3ccc(-n4cccn4)cc3)CC2)s1 | 4.73 µM (active) | – |
| O=C(Nc1ccccc1O)c1ccc(NC(=O)C2CC2)cc1 | 4.73 µM (active) | – |
| COc1ccc(-c2cc3c(=O)n(CCNC(=O)c4ccc(OC)cc4OC)ccn3n2)cc1 | – | -17.1% |
| CC1(C)Cc2ccccc2C2=NNC(=O)C2=N1 | 3.35 µM (active) | – |
| O=C(C1=C[C@H](c2csc3ccccc23)C[C@H](OCCCCO)O1)N1CCN(Cc2ccc3c(c2)OCO3)CC1 | 13.3 µM (active) | – |
| Cc1cc(Br)ccc1NC(=O)c1ccc(NS(=O)(=O)c2c(C)noc2C)cc1 | – | 25% |
| Brc1c(C[n+]2ccccc2)nc2ccccn12 | – | -12.1% |
| Cc1cc2nc(/C=C/c3nc4cc(C)c(C)cc4[nH]3)[nH]c2cc1C | – | -9.37% |
| CCC1CCCCN1CCCNC(=O)c1ccc2c(c1)sc1nc(-c3ccc(F)cc3)cn12 (stereo not given) | 1.5 µM (active) | – |
| O=C(COc1ccc2ccccc2c1)Nc1nccs1 | – | 15.3% |
| CC(=O)c1cccc(N(C(=O)Cn2nnc3ccccc32)C(C(=O)NCc2ccccc2)c2ccc(F)cc2)c1 (stereo not given) | – | 25.6% |
| Cc1ccoc1C(=O)N1C[C@@H](COCC2CC2)[C@H](c2ccncc2)C1 | – | 0% |
| O=C(Nc1ccc(Br)cc1)c1ccc(F)c(S(=O)(=O)NC2CCCCCC2)c1 | 9.44 µM (active) | – |
| CN(C)C(=O)c1cccnc1OC1CCN(CCc2ccccc2)CC1 | – | -4.1% |
| CC(C)NC(=O)CSc1nnc(CNC(=O)OC(C)(C)C)n1C | – | 26.5% |
| COCCNc1nc2cc(C(=O)N3CC[C@H](CO)[C@@H](O)C3)ccc2n1C | – | 19% |
| COc1ccccc1N1CCN(CCCNC(=O)c2cnn(-c3cccc(Cl)c3)c2C2CCN(C(=O)OC(C)(C)C)CC2)CC1 | 2.11 µM (active) | – |
| C=CCCC(=O)Nc1nc(C)c(-c2csc(Nc3ccc(Cl)cc3)n2)s1 | – | -14.8% |
| Cc1nccn1CC(=O)N1C[C@@H](COCC2CC2)[C@H](c2ccncc2)C1 | – | 34.9% |
| Cc1cccnc1CNC[C@H]1O[C@@H]2C[C@@H](CC(=O)N3CCOCC3)O[C@@H]2[C@@H]1O | – | 0% [at 43.1 µM] |
| COc1ccc(NC(=O)c2ccc3c(c2)n(C)c(=O)c2ccnn23)cc1OC | – | -18.1% |
